PubChem BioAssay (EPA / NIEHS)
Results filed as inconclusive are left out. Active and inactive are the calls of the source. The calls were made as follows, unless noted: active = hit-call score of the fitted dose curve at least 0.9, where 1 is the maximum; inactive = score below 0.9.

Key:
[1] = molecular target: Ratio of Nucleoli Translocation and Cytoplasm, AR (gene 367) (UniProt P10275); test: UPITT_HCI_U2OS_AR_TIF2_Nucleoli_Cytoplasm_Ratio_Antagonist: University of Pittsburgh U2OS Androgen Receptor-Transcriptional Intermediary Factor 2 (AR-TIF2) Antagonism High Content Imaging Assay for Ratio of Nucleoli Translocation and Cytoplasm (AID 2283999; active = hit-call score of the fitted dose curve at least 0.9, where 1 is the maximum;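 also: antagonists lower the DHT-driven ratio of nucleolar to cytoplasmic red signal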)
Chain of Ratio of Nucleoli Translocation and Cytoplasm, AR (gene 367) (P10275 whole entry, looked up): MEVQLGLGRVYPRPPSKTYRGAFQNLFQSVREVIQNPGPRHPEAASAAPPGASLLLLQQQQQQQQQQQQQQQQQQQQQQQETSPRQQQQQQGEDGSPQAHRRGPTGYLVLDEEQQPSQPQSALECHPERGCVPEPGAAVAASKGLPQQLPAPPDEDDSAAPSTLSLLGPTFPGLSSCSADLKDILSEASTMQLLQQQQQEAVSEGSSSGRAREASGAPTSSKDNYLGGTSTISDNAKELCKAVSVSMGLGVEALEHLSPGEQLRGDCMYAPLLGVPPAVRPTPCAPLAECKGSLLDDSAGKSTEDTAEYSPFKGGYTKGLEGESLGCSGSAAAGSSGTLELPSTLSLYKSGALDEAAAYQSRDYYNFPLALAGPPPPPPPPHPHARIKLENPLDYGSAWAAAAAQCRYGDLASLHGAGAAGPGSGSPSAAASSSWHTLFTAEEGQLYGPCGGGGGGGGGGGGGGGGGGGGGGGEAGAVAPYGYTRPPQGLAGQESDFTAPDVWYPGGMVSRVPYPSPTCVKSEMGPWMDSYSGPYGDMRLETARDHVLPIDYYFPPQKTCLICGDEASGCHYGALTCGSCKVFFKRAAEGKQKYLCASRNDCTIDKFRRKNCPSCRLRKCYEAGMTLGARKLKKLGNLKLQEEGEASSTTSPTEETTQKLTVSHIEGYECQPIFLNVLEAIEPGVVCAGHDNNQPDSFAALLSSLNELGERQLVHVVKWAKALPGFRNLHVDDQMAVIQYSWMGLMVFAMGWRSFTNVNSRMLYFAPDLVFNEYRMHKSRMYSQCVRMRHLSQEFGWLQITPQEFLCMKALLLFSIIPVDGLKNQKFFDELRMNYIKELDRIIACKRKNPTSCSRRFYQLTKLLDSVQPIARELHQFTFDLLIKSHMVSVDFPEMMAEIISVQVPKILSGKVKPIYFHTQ
How it was run: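 High-content imaging quantifies the red nucleolar:cytoplasmic fluorescence ratio in U2OS cells with AR-RFP and TIF2-GFP. Final concentrations are 20 uM (screen) or 0.195–50 uM (dose response), analysed against DHT as baseline.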

[2] = molecular target: Ratio of Nucleoli Translocation and Cytoplasm, AR (gene 367) (UniProt P10275); test: UPITT_HCI_U2OS_AR_TIF2_Nucleoli_Cytoplasm_Ratio_Agonist: University of Pittsburgh U2OS Androgen Receptor-Transcriptional Intermediary Factor 2 (AR-TIF2) Agonism High Content Imaging Assay for Ratio of Nucleoli Translocation and Cytoplasm (AID 2284000; active = hit-call score of the fitted dose curve at least 0.9, where 1 is the maximum;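 also: hits raise the red nucleolar to cytoplasm ratio above vehicle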)
How it was run: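 Read-out first: nucleolar-to-cytoplasm ratio of red (AR-RFP) signal, quantified by high-content imaging in U2OS cells co-expressing TIF2-GFP. Activity is scored as signal increase over DMSO. Single-point screening used 20 uM final (0.2% DMSO).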

[3] = CCTE_Harrill_HTTr_Viability_MCF7: CCTE's 6-hour Cell Viability Assessment for the High-Throughput Transcriptomics (HTTr) Platform, in MCF-7 cells cultured in DMEM + 10% fetal bovine serum, Harrill Lab (AID 2284010)
How it was run: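 Viability measured through PI dye exclusion by high-content imaging at 6 h post-dosing.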

[4] = CCTE_Harrill_HTTr_Apoptosis_MCF7: CCTE's 6-hour Apoptosis Assessment for the High-Throughput Transcriptomics (HTTr) Platform, in MCF-7 cells cultured in DMEM + 10% fetal bovine serum, Harrill Lab (AID 2284011)
How it was run: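 Apoptosis in MCF-7 cells grown in DMEM with 10% fetal bovine serum was scored after a six hour exposure by high content imaging of caspase-3/7 activation (CellEvent Caspase 3/7 Green), with DMSO serving as negative control and baseline.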

[5] = CCTE_Simmons_MITO_basal_resp_rate: CCTE's HepG2 Seahorse XF Respirometric Screening Assay at Basal Respiratory State, Simmons Lab (AID 2284001); settings: actives raise or lower the signal
How it was run: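 HepG2 respirometry; 7-pt titration 125 nM–100 uM final; kinetic OCR at 6 min intervals for 72 min; n=3 biological, technical singles; DMSO baseline, gain or loss fit; fenpyroximate (decrease) and 2,4-DNP (increase) controls.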

[6] = CCTE_Simmons_MITO_inhib_resp_rate: CCTE's HepG2 Seahorse XF Respirometric Screening Assay at Inhibited Respiratory State [full ETC block], Simmons Lab (AID 2284006); settings: actives raise or lower the signal
How it was run: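 Inhibited respiration was taken as HepG2 oxygen consumption after rotenone/antimycin A, which followed test-compound and FCCP injections. Chemicals were tested at seven final concentrations from 125 nM to 100 uM. Activity was fitted bidirectionally relative to DMSO.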

[7] = CCTE_Shafer_MEA_acute_spike_number: CCTE's Neural Acute Assay for Total Number of Spikes, Shafer Lab (AID 2284008)
How it was run: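 Using an adaptive detector set to 8x rms noise, spikes were counted in 40-min windows before and after compound addition (0.03-40 uM) to rat cortical networks at 37 C; the well-level change from baseline was analysed relative to DMSO.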

[8] = CCTE_Shafer_MEA_acute_firing_rate_mean: CCTE's Neural Acute Assay for Mean Firing Rate, Shafer Lab (AID 2284009);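 also: analyzed for loss of signal so actives lower firing rate relative to DMSO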
How it was run: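 Percent change in well-mean firing rate was derived from extracellular spikes detected at 8x rms noise (300-5000 Hz band-pass) before and after a 40-min compound exposure. Cultures were primary rat cortical neurons, tested at 0.03-40 uM.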

[9] = CCTE_Harrill_HTTr_CellCount_MCF7: CCTE's Cell Proliferation Assessment for the High-Throughput Transcriptomics (HTTr) Platform, Harrill Lab (AID 2284012; active = hit-call score of the fitted dose curve at least 0.9, where 1 is the maximum;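 also: count of Hoechst-stained nuclei per well by high-content imaging in MCF-7 cells; cells exposed to compound for six hours; intended direction is loss of nuclei count meaning fewer cells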)
How it was run: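 Nuclei counting (Hoechst, high content imaging) in MCF-7 after a 6 h treatment at eight concentrations. Activity fitted bidirectionally, DMSO as negative control.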

DIO1 (gene 1733) = test: CCTE_GLTED_hDIO1: CCTE's human Deiodinase 1 (DIO1) Inhibition Assay, Great Lakes Toxicology and Ecology Division (GLTED) Lab (AID 2283987; active = hit-call score of the fitted dose curve at least 0.9, where 1 is the maximum;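 also: isolated human DIO1 enzyme in a cell-free setup rather than cells; enzyme activity read as free iodide liberated from substrate via Sandell-Kolthoff colorimetry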)
How it was run: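 Chemicals are tested on human DIO1 without cells for 3 h. Uninhibited enzyme frees iodide, which speeds cerium(IV) reduction by arsenic and is read by spectrophotometry.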

Measured: AC50

Oc1ccc2c(c1)-c1ccccc1C2
inactive: [2] | [3] | [4]
active: [1] 7.43 µM

C=CCCCCCCCCC(=O)O
inactive: [6]
active: [5] 35.1 µM

Cc1ccc(N)cc1O
inactive: [1] | [2]
active: [5] 50 µM | [6] 39.1 µM

CC(C)=CCCC(C)=CC=O
inactive: [5] | [6] | [7] | [8] | [3] | [4]

CNS(=O)(=O)c1cc(C(=O)N2CCC(CCN3C4CCC3CC(n3c(C)nc5ccccc53)C4)(c3cccc(F)c3)CC2)c(Cl)cc1F (centres undefined)
inactive: [1]

Fc1ccccc1[C@@H](F)COC1CCC(Nc2ncnc3[nH]ncc23)CC1 (some centres undefined)
active: [5] 14.1 µM
inactive: [1] | [6] | [3] | [4] | [9]

O=C(CCCCCCCCc1cccnc1)N1CCC(C=C(c2ccccc2)c2ccccc2)CC1
inactive: [1] | [5] | [6] | [3] | [4]

CCOC(=O)c1ccc(C2CCC(NC[C@H](O)COc3ccc(O)c(NS(C)(=O)=O)c3)CC2)cc1 (some centres undefined)
active: DIO1 (gene 1733) 95 µM
not listed: [1] | [2]
inactive: all other assays above

COc1ccc2sc(C(=O)Nc3nnn[nH]3)c(OC(C)C)c2c1
not listed: [1] | [2] | DIO1 (gene 1733)
inactive: all other assays above

O=C(O)c1cccc(N(Cc2cccnc2)c2ccc(OC(F)F)c(OC(F)F)c2)c1
active: [5] 1.03 µM
not listed: [7] | [8] | DIO1 (gene 1733)
inactive: all other assays above

Cc1ccc(O)cc1
inactive: [2] | [3] | [4] | [9]
